Compound activity from PubChem BioAssay.
PABP1 MLLE inh: inhibitors of microRNA-mediated deadenylation, human PABP1 MLLE binding. GST-MLLE / FITC-PAM2 fluorescence polarization. inhibition, % at 20 µM. actives 0.36% (n = 360,000); in the data active means inhibition above about 35%, passing the limit was not always enough;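 further: plate controls were DMSO wells with GST-MLLE for no effect and wells lacking GST-MLLE protein for full effect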
eIF4E 4G PPI: blocks eIF4E binding to eIF4G | P63073+Q04637 | actives 0.37% (n = 220,000) | TR-FRET eIF4E-eIF4GI(517-606) binding, 2 h | inhibition, % at 21.7 µM;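 active means inhibition above about 30%, limit read from the data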;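 further: 0% = full FRET control wells and 100% = background wells lacking eIF4GI fragment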
eIF4H FP inh: inhibitors of RNA binding by human eIF4H. eIF4H fluorescence polarization binding assay. inhibition, % at 35 µM. actives 0.94% (n = 290,000). AID 2012;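 further: calls also rest on retests at 20 µM and on dose response follow-up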
PERK inh: human PERK inhibition, primary cell-based screen. inhibition, % at 5.6 µM. actives 0.17% (n = 220,000). CHO PERK-DD fusion, SEAP luminescence translation reporter. AID 1416. Q9NZJ5;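 active means inhibition above the mean inhibition of all tested compounds plus 3 SD, set separately per screening campaign, cut at about 2.9% in these data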;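 further: PERK kinase domain activated by AP20187 dimerizer at 100 nM; 0% = DMSO with dimerizer and 100% = rapamycin at 8.4 µM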
Target sequence (Q9NZJ5 whole entry, looked up, the tested form may be a part): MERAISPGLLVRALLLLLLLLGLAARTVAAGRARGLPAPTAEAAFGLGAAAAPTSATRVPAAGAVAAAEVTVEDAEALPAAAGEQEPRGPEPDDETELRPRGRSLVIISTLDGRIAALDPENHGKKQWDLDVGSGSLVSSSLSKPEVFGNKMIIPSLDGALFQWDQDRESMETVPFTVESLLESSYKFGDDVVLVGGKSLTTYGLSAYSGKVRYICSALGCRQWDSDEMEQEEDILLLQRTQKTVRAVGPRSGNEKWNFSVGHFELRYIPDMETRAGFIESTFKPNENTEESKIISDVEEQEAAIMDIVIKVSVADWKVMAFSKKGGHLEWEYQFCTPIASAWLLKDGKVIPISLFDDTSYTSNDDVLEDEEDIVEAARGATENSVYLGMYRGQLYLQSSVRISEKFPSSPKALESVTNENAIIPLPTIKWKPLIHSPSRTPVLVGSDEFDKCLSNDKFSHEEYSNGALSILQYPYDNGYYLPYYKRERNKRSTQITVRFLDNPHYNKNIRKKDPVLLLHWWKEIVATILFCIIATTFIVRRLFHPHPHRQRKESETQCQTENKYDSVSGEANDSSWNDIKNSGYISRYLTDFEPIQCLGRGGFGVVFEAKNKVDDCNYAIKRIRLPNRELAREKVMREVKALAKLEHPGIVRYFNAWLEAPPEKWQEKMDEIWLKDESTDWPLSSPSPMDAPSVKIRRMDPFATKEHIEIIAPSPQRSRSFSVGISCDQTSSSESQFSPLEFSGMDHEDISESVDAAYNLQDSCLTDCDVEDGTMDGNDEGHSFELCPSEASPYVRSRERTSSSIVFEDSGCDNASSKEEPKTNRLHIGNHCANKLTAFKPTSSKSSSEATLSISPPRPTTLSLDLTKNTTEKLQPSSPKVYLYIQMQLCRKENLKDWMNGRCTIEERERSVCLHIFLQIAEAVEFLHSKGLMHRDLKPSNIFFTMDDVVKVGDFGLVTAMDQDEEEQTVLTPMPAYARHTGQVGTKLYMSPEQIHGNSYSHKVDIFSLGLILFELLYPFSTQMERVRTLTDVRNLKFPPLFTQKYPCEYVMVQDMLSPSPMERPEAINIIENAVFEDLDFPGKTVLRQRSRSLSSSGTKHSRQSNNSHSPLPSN
PABP polyA inh: PABP-poly(A) binding inhibition. actives 1% (n = 290,000). inhibition, % at 35 µM. P11940. PABP-poly(A) RNA binding, fluorescence polarization. AID 2014;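 further: calls also rest on retests at 20 µM and on dose response follow-up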
Numbers without * were called inactive; ? = inconclusive; · = not tested or not shown; + = active, no number; [ ] = remark or other dose. Rows were chosen to be rich in hits. Some 1.6% of all compounds tested hit in one or more screens of this group. Unless noted, how the calls were made is not given here.

SMILES | PABP1 MLLE inh | eIF4E 4G PPI | eIF4H FP inh | PERK inh | PABP polyA inh
CCOC(=O)C1CCCN(C(=O)c2ccc(-c3ccc([N+](=O)[O-])cc3)o2)C1 (stereo not drawn) | 41* | · | · | · | ·
COCCN1CCC(CNCc2c(C(=O)N3CCCCC3)nc3c(C)cccn23)C1 (stereo not drawn) | 9 | -6 | 62* | 0 | 28*
Cc1ccc(NC(=O)CN(CCc2ccccc2)S(C)(=O)=O)cc1 | -3 | · | -2 | · | 13
CN(CCC#N)S(=O)(=O)c1ccc2c(c1)c(=O)n(C)c(=O)n2C | 1 | -1 | 8 | 1 | 2
CC(CS(=O)(=O)c1ccc2c(c1)NC(=O)CS2)C(=O)NCc1ccccc1Cl (stereo not drawn) | -28 | · | 67 | · | 25*
Cc1ccc(C(=O)NC(=S)Nc2ccc(Oc3ccc(Cl)cc3)cc2)cc1 | 29 | 0 | -10 | 1 | 7
CCCCc1c(O)c2ccccc2n(CCCC)c1=O | 8 | -5 | 7 | 1 | -1
CCC(=O)CN(Cc1cc(OC)ccc1OC)S(=O)(=O)c1ccccc1Br | 1 | · | · | · | ·
Cc1ccc(NC(=O)N2C3CCCC2CC(NC(=O)C2CC2)C3)cc1 (stereo not drawn) | 9 | · | 4 | · | 8
CCCCCCCCCCCCCCCC[n+]1cccc2ccccc21 | -143 | 92*[fluorescence artefact?] | 2 | 1 | 1
CCCn1c(=O)c2sccc2n2c(CCCC(=O)NCc3ccco3)nnc12 | -1 | · | 78* | · | 33*
O=C(N/N=C/c1ccc(OC(=O)c2ccccc2Cl)cc1)c1cc(O)cc(O)c1 | 0 | · | 92* | · | 91*
CCN1C(=O)/C(=C\N(C)C)c2ccccc21 | 7 | -1 | 4 | 1 | -2
O=C(NCCN1CCOCC1)c1nn2c(c1Cl)NC(c1ccccc1)CC2C(F)(F)F (stereo not drawn) | 3 | 45* | 82 | -1 | 3
CC(=O)NC(Cc1ccccc1)C(=O)OCC(=O)c1ccc(Cl)cc1 (stereo not drawn) | -12 | 0 | + | 0 | 99*
CCS(=O)(=O)c1ccc2oc(Nc3ccc(C(C)C)cc3)nc2c1 | 36 | 44* | -3 | 0 | -6
CC[n+]1cc(-c2ccccc2)nc(N2CCOCC2)n1 | -113 | 30 | -3 | 0 | 68*
CSCC[C@H](NC(=O)OC(C)(C)C)c1nnc(SCC(N)=O)o1 | -6 | 0 | 10 | 0 | -1
Cc1ccc2c(Cl)cc(Cl)c(OCC(=O)NCc3ccco3)c2n1 | · | 47*[fluorescence artefact?] | 98* | 0 | 62*
COc1ccc(S(=O)(=O)Nc2ccc(O)c(Sc3ncn[nH]3)c2)cc1 | 4 | -5 | -6 | 0 | -18
O=c1nc2n(c3sc4c(c13)CCCC4)C(CBr)CS2 (stereo not drawn) | 40* | 4 | -11 | 0 | 2
Cn1ccnc1Sc1nc2c(c(=O)n(C)c(=O)n2C)n1C | 10 | -4 | 4 | 0 | 3
FC(F)(F)c1ccc(C2Nc3cccc4cccc(c34)N2)cc1 | -4 | 1 | 67 | 0 | 7
Cc1cc(C(=O)O)c(C)n1Cc1ccncc1 | 5 | 4 | -7 | -1 | 5
CCOc1cc2[nH]c(=S)n(CCCC(=O)NCc3ccco3)c(=O)c2cc1OCC | -83 | 4 | -5 | 1 | 5
SMILES | PABP1 MLLE inh | eIF4E 4G PPI | eIF4H FP inh | PERK inh | PABP polyA inh
CN(Cc1ccccc1)C(=O)C1CCN(S(=O)(=O)c2ccc3nc4c(c(C(=O)O)c3c2)CCCC4)CC1 | -6 | · | 66* | · | 35
CNc1nc(-c2ccccc2)[n+](-c2ccc(C)cc2)s1 | -48 | 39* | -18 | 0 | -20
Cc1ccc(COC(=O)Cc2coc3cc(O)ccc23)cc1 | -1 | · | 1 | · | 19
O=C(Nc1nc2c(Cl)ccc(Cl)c2s1)C1CC1 | 14 | · | 1 | · | -2
Cc1cccc(OCC(=O)N/N=C/C=C/c2ccco2)c1 | -15 | 12 | 81* | 0 | 1
C=C1c2cccc(O)c2C(O)=C2C(=O)[C@]3(O)C(O)=C(C(N)=O)C(=O)[C@@H](N(C)C)[C@@H]3[C@@H](O)[C@H]12 | 25 | 6 | 107* | 1 | 110*
CCNC(=S)N1CCN(CC(=O)Nc2ccc(Br)cc2)CC1 | -118 | 0 | -3 | 0 | -6
COC(=O)C1=C(C(=O)OC)C(c2cc(Br)ccc2O)c2sc(=O)[nH]c2S1 (stereo not drawn) | 44* | 3 | 0 | 1 | -22
C[C@H](CO)N1C[C@H](C)[C@H](CN(C)Cc2ccncc2)Oc2ccc(NC(=O)Nc3ccc(C(F)(F)F)cc3)cc2CC1=O | -9 | · | · | · | ·
NS(=O)(=O)c1ccc(NC(=O)CSc2ccccn2)cc1 | 3 | · | -6 | 2 | -3
